# Screening results: PubChem, several laboratories
# A selection: hits, their analogues and other compounds. The true share with any hit is near 3.5%.
# BoNT-A LC inh2: BoNT A light chain protease inhibition; multiplex microsphere protease substrate cleavage, flow cytometry; 360,000 tested, 0.17% active; inhibition, % at 10 µM
# BoNT-F LC inh: BoNT F light chain protease inhibition; Multiplex microsphere protease cleavage assay, flow cytometry; inhibition, % at 10 µM; 360,000 tested, 0.22% active; AID 588497; in the data active means inhibition above about 35%, passing the limit was not always enough; inconclusive means no clear call, values can overlap the other calls
# SARS 3CLpro inh: SARS-CoV 3CLpro protease inhibition; P0C6X7; recombinant SARS-CoV 3CLpro, quenched FRET peptide cleavage; inhibition, % at 6 µM; 290,000 tested, 0.14% active; AID 1706; in the data active means inhibition above about 12%
# Bead autofluor: compound fluorescence in toxin protease inhibitor counterscreen | AID 624483 | compound autofluorescence counterscreen, microsphere flow cytometry; hits give high values | 360,000 tested, 3.1% active | fluorescence intensity (concentration not given with the values); in the data active means fluorescence intensity above about 16000; inconclusive means no clear call, values can overlap the other calls
# Anthrax LF inh2: inhibitors of Bacillus anthracis lethal factor protease; multiplex microsphere protease cleavage assay, LF; inhibition, % at 10 µM; AID 588501; P15917; 360,000 tested, 0.12% active
# A number is an active result; n = inactive; u = inconclusive; x = no result shown. Unless noted, no stated cut-off is given here; in the data, active means inhibition above about 30%; inconclusive means no clear call, values can overlap the other calls; inactive means below that.
SMILES,BoNT-A LC inh2,BoNT-F LC inh,SARS 3CLpro inh,Bead autofluor,Anthrax LF inh2
COc1ccc(OCc2ccc(C(=O)NN)cc2)cc1,n,n,n,19696,n
CN(C)c1ccc(C2NCCS2)cc1 (centres undefined),n,n,n,22912,n
COc1ccccc1C1/C(=C(/O)c2ccc(C)cc2)C(=O)C(=O)N1CCN1CCOCC1 (centres undefined),n,n,n,n,n
O=C(NCc1ccccc1)c1cc(-c2cccs2)on1,n,n,n,18644,n
NC(=O)c1cn(C2CCCCC2)c2ccccc2c1=O,n,41,n,n,n
Cc1nnc(NC(=O)CSc2nnc3scc(-c4ccc(C)c(C)c4)n23)s1,n,n,n,n,n
COc1ccc(NC(=O)Cc2ccc(Cl)cc2)cc1NC(=O)c1ccco1,u,n,n,21196,n
Cc1cccc(NC(=O)COC(=O)c2ccc3c(c2)OCO3)c1C,n,n,n,n,n
Cc1cc2oc(=O)cc(Cn3ccnc3)c2cc1C,n,n,n,16965,n
Cc1nn(CCOc2ccccc2)c(=O)n1-c1ccc(Cl)cc1,n,n,n,n,n
CC(=O)c1cccc(S(=O)(=O)N(CCCO)Cc2cc3ccc(C)cc3[nH]c2=O)c1,n,n,n,24495,n
COc1ccc2c(c1)c1ncn(CCN3CCNCC3)c(=O)c1n2C,n,n,n,22441,n
CCOC(=O)C1=C(c2ccccc2)N=c2s/c(=C\c3cc(OC)c(OC)c(OC)c3)c(=O)n2C1c1cccs1 (centres undefined),41.1,n,n,n,33.9
O=C1CC(NNC(=O)c2ccc(Br)cc2)C(=O)N1 (centres undefined),n,42.8,n,n,n
COc1cc(OC)cc(C(=O)NC(C(=O)Nc2ccc3nc(C)sc3c2)C(C)C)c1 (centres undefined),n,n,x,n,n
CCOC(=O)Cn1nc(C)n(-c2ccccc2)c1=O,n,n,n,22724,n
CCOC(=O)CSc1nnc(CNC(=O)c2ccc(S(=O)(=O)N3CCCC3)cc2)n1C,n,n,n,22679,n
Cc1cc(C(=O)Nc2nccs2)c2cc(F)ccc2n1,n,u,n,n,n
Cc1ccc(-c2cnc(NC(=O)CCC(=O)N3CCCCC3)n2C)cc1,n,n,n,n,n
CC(C(=O)Nc1sc2c(c1C(=O)NCc1ccco1)CCCC2)N1C(=O)c2ccccc2C1=O (centres undefined),n,n,n,n,n
COc1ccc(CCNC(=O)c2cccc(-n3cnnn3)c2)cc1,n,n,x,n,n
Cc1ccc(S(=O)(=O)n2c(N)nc3cc(C)c(C)cc32)cc1,n,n,x,n,n
OC(c1ccccc1)(c1nc(-c2ccccc2)cs1)C(F)(F)F (centres undefined),n,n,x,n,n
Cc1cccc(N2CCN(C(=O)c3ccccc3NC(=O)C3=CSCCO3)CC2C)c1 (centres undefined),n,n,n,n,n
CCC(=O)c1ccc2c(c1)OCCO2,n,u,n,n,n
SMILES,BoNT-A LC inh2,BoNT-F LC inh,SARS 3CLpro inh,Bead autofluor,Anthrax LF inh2
CCCC(=O)N1CCC1(C)C(=O)NS(=O)(=O)c1ccc(C#N)cc1 (centres undefined),n,n,x,n,n
CC1(NC(=O)c2cccc(S(=O)(=O)N3CCN(c4ccccc4)CC3)c2)CCS(=O)(=O)C1 (centres undefined),n,n,x,n,n
O=C(N1CCN(c2ccccc2)CC1)C1(S(=O)(=O)c2ccc(Cl)cc2)CC1,n,n,n,n,n
CCCC(=O)c1c(NC(C)C)cc(C)oc1=O,n,n,n,n,n
Cc1nc(N2CCc3ccccc3C2)[nH]c(=O)c1Cc1ccccc1,n,n,n,n,n
CCCCN(C)CCOc1ccccc1OCC,n,n,n,n,n
Cc1ccc(SCC(=O)OCC(=O)NCc2ccco2)cc1,n,n,x,n,n
CCC1CCCCN1CCNC(=O)C1CCN(S(=O)(=O)c2c(C)noc2C)CC1 (centres undefined),n,n,n,n,n
O=C(c1ncc[nH]1)c1cccs1,n,u,n,n,n
COc1cc(/C=N/N2CCN(Cc3ccc(Cl)cc3)CC2)cc(Br)c1O,n,36,n,n,n
COc1ccccc1-c1cc(C(=O)NCc2ccc(F)cc2)no1,n,n,n,n,n
COC(=O)c1cc(C(=O)c2cccc(Cl)c2Cl)cn1C,n,n,n,u,n
CCCSc1ccc([C@@H]2[C@H]3C(=O)N(CC)C(=O)[C@H]3[C@]3(C(=O)OC)CCCCN23)cc1,n,n,x,22612,n
CC(C)OC(=O)c1cc2c(ccn2C)n1CC(=O)N1CCC(Cc2ccccc2)CC1,n,n,n,n,n
Cc1ccc(C2=CN(Cc3ccccc3)CCC2=O)cc1,n,n,x,n,n
CCC1Oc2ccc(C)cc2N(CC(=O)NCCCN2CCCCC2C)C1=O (centres undefined),n,n,n,n,n
O=C(Cn1nc(C(F)F)cc1C(F)F)NNC(=S)Nc1ccc(Cl)cc1,n,n,n,23616,n
O=C(c1cnn2c(C(F)F)cc(-c3ccccc3)nc12)N1CCOCC1,n,n,n,21284,n
Cc1ccc(C(=O)N2CCN(c3ccc(NC(=S)NC(=O)Cc4ccccc4)cc3)CC2)cc1,n,n,n,22933,n
Cc1ccc(Cl)cc1N1CCN(C(=O)c2cn(C)c(=O)c3c2c2ccccc2n3C)CC1,n,n,n,n,n
Clc1ccc(Cc2ccccc2)nn1,n,n,n,21162,n
CC(NC(=O)c1ccco1)C(=O)N1CCN(c2ccccc2)CC1 (centres undefined),n,n,n,n,n
CCn1c(COc2ccccc2)nnc1SCC(=O)CC(=O)Nc1ccccc1OC,n,n,n,21864,n
CCOC(=O)c1c(NC(=O)C(=O)N/N=C/c2ccc(OCC)cc2)sc2c1CCCCC2,n,n,n,n,n
CN1CCC(=NNC(=O)C(=O)Nc2ccccc2F)CC1,n,n,n,n,n
SMILES,BoNT-A LC inh2,BoNT-F LC inh,SARS 3CLpro inh,Bead autofluor,Anthrax LF inh2
CCN(CC)C(=O)Cn1cc(S(=O)(=O)CC(=O)Nc2ccc(OC)c(OC)c2)c2ccccc21,n,n,n,n,n
COc1ccccc1N1CCN(Cc2c(F)cccc2Cl)CC1,n,n,n,21264,n
COc1ccccc1-c1cc(C(=O)NCc2ccccc2)no1,n,n,n,21016,n
O=C(COc1cccc(NC(=O)c2cccc([N+](=O)[O-])c2)c1)c1ccc(F)cc1,n,n,n,n,n
CCOc1ccc(NC(=O)CSc2nnc(C3CC3)n2N)cc1,n,n,n,23438,n
COc1ccccc1CN1CCCC(C(=O)N2CCCCC2)C1 (centres undefined),n,u,n,n,n
Cc1cc(NC(=O)c2cnn3c(C(F)(F)F)cc(-c4ccc(Br)cc4)nc23)no1,n,n,n,23282,n
CN(Cc1ccccc1)C(=O)c1cnc2n(c1=O)CCS2,u,n,n,19652,n
Cc1cccc(OCCCC(=O)NCc2ccco2)c1,u,n,n,17050,n
COc1cc(/C=C/C=C2/CC/C(=C/C=C/c3ccc(O)c(OC)c3)C2=O)ccc1O,39,n,x,n,34
COc1ccc(N(CC(=O)Nc2ccc(C)cn2)S(=O)(=O)c2c(C)noc2C)cc1,n,n,n,17199,n
CCCc1nc2oc3c(OC)ncnc3c2c2c1COC(C)(C)C2,n,n,n,19420,n
Cc1cc(C(C)(C)C)cc(S(=O)(=O)Nc2cccc(C(=O)O)c2)c1C,n,n,n,20337,n
